Most compounds without a hit are left out; they make up all but 21% or so of the library.
TDP1 cell noCPT: qHTS for Inhibitors of human tyrosyl-DNA phosphodiesterase 1 (TDP1): qHTS in cells in absence of CPT; hit rate 15% among 420,000; Potency, µM (top dose mostly 46.2 µM), inactives show top-dose activity change, negative = growth inhibition, most hits filed as inhibitors; DT40 Tdp1-/- hTDP1 cells, no CPT, ATP luminescence, 48 h; also: potency is read from the fitted curve at half-maximal effect; nearly all actives have a fitted effect of over 55% in size
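Compound effects on proliferation are scored in DT40 Tdp1-/-;hTDP1 cells in the absence of CPT. ATP levels (CellTiter-Glo luminescence) are recorded after a ≥48 hr, 37 °C incubation.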
DT40 TDP1 CPT: growth inhibition of DT40 Tdp1-/-;hTDP1 cells with camptothecin (screen for TDP1 inhibitors) | chicken DT40 Tdp1-/-;hTDP1 cells + 20 nM CPT, ATP luminescence, 48 h | Potency, µM (highest dose often 46.2 µM), inactives show at the top dose activity change, negative = growth inhibition, usual class: inhibitors | hit rate 12% among 420,000 | AID 686979; also: potency is read from the fitted curve at half-maximal effect; nearly all actives have a fitted effect of over 55% in size
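Chicken DT40 Tdp1-/- cells stably complemented with human TDP1 were seeded at 400 cells/well in medium containing 20 nM camptothecin, exposed to pin-transferred compounds, and grown at 37 °C for at least 48 hr. Viability was read as ATP luminescence.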
IL-1B inflam inh: inflammasome signaling inhibition, IL-1 beta readout; AID 743279; THP-1 LPS/ATP IL-1B secretion, AlphaLISA, 16 h; stronger effect = lower value; activity change, % at 57.5 µM; hit rate 4.7% among 360,000; in the data active = activity change below about -50%; inconclusive = mostly about -30% to -49%
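Secreted IL-1B measured by AlphaLISA bead assay after 16 h compound exposure of THP-1 cells; compounds (final up to 57.5 uM) added 1 h before LPS (250 ng/mL) and ATP (1.25 mM) stimulation; lower signal means less secretion.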
RORg inh: blocks mouse ROR gamma transcriptional activity | P51450 | Drosophila S2 Gal4-RORgamma UAS-luciferase reporter, 20 h | hit rate 5.4% among 310,000 | Potency, µM (highest dose often 53.6 µM), without a hit: at the highest dose activity change, negative = inhibition, usual class: inhibitors; also: potency is read from the fitted curve at half-maximal effect; nearly all actives have a fitted effect of over 60% in size
Target sequence (P51450 whole entry, looked up, the tested form may be a part): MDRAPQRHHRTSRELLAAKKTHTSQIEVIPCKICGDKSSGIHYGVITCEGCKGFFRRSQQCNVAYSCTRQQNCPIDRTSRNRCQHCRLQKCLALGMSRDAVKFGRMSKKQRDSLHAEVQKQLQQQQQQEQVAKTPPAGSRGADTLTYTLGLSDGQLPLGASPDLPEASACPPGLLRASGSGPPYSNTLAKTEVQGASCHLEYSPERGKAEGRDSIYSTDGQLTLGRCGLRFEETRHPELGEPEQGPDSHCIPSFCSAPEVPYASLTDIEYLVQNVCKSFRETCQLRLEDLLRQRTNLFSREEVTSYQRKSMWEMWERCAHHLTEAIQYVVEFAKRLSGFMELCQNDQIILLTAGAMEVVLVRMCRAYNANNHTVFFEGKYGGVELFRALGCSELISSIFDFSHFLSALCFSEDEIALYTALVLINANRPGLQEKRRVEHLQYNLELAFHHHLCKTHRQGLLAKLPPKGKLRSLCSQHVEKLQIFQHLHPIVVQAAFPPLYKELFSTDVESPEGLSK
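Luminescence from a UAS-regulated Photinus luciferase reporter in stably transfected Drosophila Schneider cells is measured; decreased signal marks ROR gamma inhibition. Fusion expression is induced by 700 uM copper sulfate for 20 hr.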
VP16 counter: counter-screen for ROR gamma inhibitors: Gal4-VP16 reporter. Drosophila S2 Gal4-VP16 UAS-luciferase, luminescence, 20 h. Potency, µM (series often up to 53.6 µM), for inactives: top-dose activity, negative = inhibition, hits mostly inhibitors. hit rate 3.5% among 310,000;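 also: Gal4-VP16 expression switched on by copper sulfate through the metallothionein promoter; potency is read from the fitted curve at half-maximal effect; nearly all actives have a fitted effect of over 50% in size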
ELG1 DNA repair: blocks ELG1-dependent DNA repair in HEK293T cells | HEK293T ELG1-luciferase reporter, luminescence, 16 h; DNA damage induced by 5-fluorouridine | Potency, µM (top dose mostly 46.1 µM), without a hit: at the top dose activity change, negative = inhibition, most hits filed as inhibitors | hit rate 2.3% among 330,000 | AID 504467; also: potency is read from the fitted curve at half-maximal effect; nearly all actives have a fitted effect of over 55% in size
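HEK293T cells expressing luciferase-tagged ELG1 (2,000/well) received 5-Fluorouridine plus compound or DMSO for 16 hr at 37 °C. Luciferase was read by ONE-Glo luminescence after 30 min at room temperature.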
The depositor's hits bear a star; [ ] = another dose, or the depositor's remark. Unless noted, calls follow the shape of the dose curve; as a rule, active = well fitted curve in the direction sought with a large enough effect; inconclusive = small, poorly fitted or top-dose-only effect, or another doubt; inactive = no such curve, though single readings can be large; an effect the other way counts as inactive or inconclusive. % is scaled to controls: 0 for no effect and ±100 for the full control effect.

COc1ccc2nc(NC(=O)CSCc3c(C)noc3C)sc2c1 was read as TDP1 cell noCPT inconclusive, DT40 TDP1 CPT inconclusive, IL-1B inflam inh -3 and ELG1 DNA repair inconclusive.
For COc1ccc2nc(C)cc(Nc3ccc(N4CCN(C)CC4)cc3)c2c1 the results were TDP1 cell noCPT 3.3µM*, DT40 TDP1 CPT 4.6µM*, IL-1B inflam inh -106*, RORg inh 4%, VP16 counter -11% and ELG1 DNA repair -6%.
`COc1ccc(CC(N)c2csc(Nc3cccc(OC)n3)n2)cc1` (stereo unspecified) gave TDP1 cell noCPT 13µM*, DT40 TDP1 CPT 15µM* and IL-1B inflam inh 0.
Screening COCCCN1C(=O)C(CC(=O)NC2CC2)CC(C(=O)N2CCOCC2)=C1C (stereo unspecified) returned TDP1 cell noCPT -7%, DT40 TDP1 CPT -14% and IL-1B inflam inh 0.
For O=S(=O)(Nc1ccncc1)c1cc(Cl)c(Cl)cc1Cl the results were TDP1 cell noCPT -24%, DT40 TDP1 CPT 24%, IL-1B inflam inh 13, RORg inh inconclusive, VP16 counter 3% and ELG1 DNA repair 7%.
Screening COc1ccc(S(=O)(=O)NCc2ccccn2)cc1OC returned TDP1 cell noCPT -3%, DT40 TDP1 CPT 8%, IL-1B inflam inh 40, RORg inh 4%, VP16 counter 9% and ELG1 DNA repair 21%.
For Nc1ccc2nc(-c3cccs3)[nH]c2c1 the results were TDP1 cell noCPT inconclusive, DT40 TDP1 CPT 21µM*, IL-1B inflam inh 4, RORg inh inconclusive, VP16 counter 14% and ELG1 DNA repair inconclusive.
COc1cc(C(=O)Nc2cccc(-c3nc4cc(C)ccc4o3)c2)cc(OC)c1OC was read as TDP1 cell noCPT inconclusive, DT40 TDP1 CPT 23µM*, IL-1B inflam inh -5, RORg inh inconclusive, VP16 counter -15% and ELG1 DNA repair 15µM*.
Screening COc1ccc(CCNC(=O)C(C)n2nc(C)c3c(C)n(-c4ccc(C)cc4)nc3c2=O)c(OC)c1 (stereo unspecified) returned TDP1 cell noCPT inconclusive, DT40 TDP1 CPT 23µM*, IL-1B inflam inh -50*, RORg inh 15%, VP16 counter -10% and ELG1 DNA repair -18%.
`CCOC(=O)C1=C(CC)Nc2ccccc2N=C1NC(=O)Nc1ccc(Cl)c(Cl)c1` gave TDP1 cell noCPT 2.6µM*, DT40 TDP1 CPT 2.9µM*, IL-1B inflam inh -74*, RORg inh -15%, VP16 counter inconclusive and ELG1 DNA repair 18µM*.
`CC1CCC2C(=O)N3C(CCC(C)[C@H]3c3cccc(N4CCCC4=O)c3)C(=O)N2C1c1cccc(N2CCCC2=O)c1` (stereo partly specified) gave RORg inh 11%[10 µM] and VP16 counter -11%[10 µM].
`CC(C)(C)c1ccc(C(=O)N/C(=C\c2cccs2)C(=O)N2CCOCC2)cc1` gave TDP1 cell noCPT 21µM*, DT40 TDP1 CPT -29%, IL-1B inflam inh 6, RORg inh 20%, VP16 counter -7% and ELG1 DNA repair -2%.
For CCc1cc(=O)oc2c3c(cc(OCC(=O)N[C@H](C(=O)O)[C@H](C)CC)c12)OC(C)(C)CC3 the results were TDP1 cell noCPT -8%, DT40 TDP1 CPT 13%, IL-1B inflam inh 26, RORg inh 26%, VP16 counter 10% and ELG1 DNA repair 8%.
Screening CC12c3ccccc3C(c3ccccc31)C1C(=O)N(Cc3cccnc3)C(=O)[C@H]12 (stereo partly specified) returned TDP1 cell noCPT inconclusive, DT40 TDP1 CPT 18µM*, IL-1B inflam inh -10, RORg inh -12%, VP16 counter 2% and ELG1 DNA repair -16%.
Screening CC(C)Nc1nc2ccccc2c(=O)[nH]1 returned TDP1 cell noCPT inconclusive, DT40 TDP1 CPT 16µM*, IL-1B inflam inh 24, RORg inh -23%, VP16 counter -14% and ELG1 DNA repair -2%.
